TGFb SMAD3 inh: qHTS for Inhibitors of TGF-b. HepG2 CAGA-GFP TGF-b/SMAD3 reporter, GFP fluorescence, 18 h; TGF-beta stimulated, 500 pg/mL final. Potency, µM (series often up to 46.1 µM), for inactives: at the top dose activity, negative = inhibition, hits mostly inhibitors. 410,000 tested, 1.2% active; note: potency is the fitted concentration of half-maximal effect; % is set by controls: 0 for no effect and ±100 for the full control effect; nearly all actives have a fitted effect of over 65% in size
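HEPG2 CAGA-GFP cells (1000/well, DMEM with 1% FBS) were pre-incubated 2 h at 37 degrees C, given compound by pin tool, then stimulated with TGF-beta at 500 pg/mL final for 18 h before per-cell GFP fluorescence imaging.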
IDH1 R132H inh: qHTS for Inhibitors of mutant isocitrate dehydrogenase 1 (IDH1): qHTS; 390,000 tested, 0.093% active; Isocitrate dehydrogenase [NADP] cytoplasmic (Homo sapiens), O75874; Potency, µM (titrated, usually from 76.6 µM), for inactives: at the top dose activity change, negative = inhibition, usual class: inhibitors; IDH1-R132H enzyme, NADPH consumption, diaphorase/resazurin fluorescence; note: potency is the fitted concentration of half-maximal effect; % is set by controls: 0 for no effect and ±100 for the full control effect; nearly all actives have a fitted effect of over 65% in size
Target sequence (O75874 whole entry R132H, stated change not applied): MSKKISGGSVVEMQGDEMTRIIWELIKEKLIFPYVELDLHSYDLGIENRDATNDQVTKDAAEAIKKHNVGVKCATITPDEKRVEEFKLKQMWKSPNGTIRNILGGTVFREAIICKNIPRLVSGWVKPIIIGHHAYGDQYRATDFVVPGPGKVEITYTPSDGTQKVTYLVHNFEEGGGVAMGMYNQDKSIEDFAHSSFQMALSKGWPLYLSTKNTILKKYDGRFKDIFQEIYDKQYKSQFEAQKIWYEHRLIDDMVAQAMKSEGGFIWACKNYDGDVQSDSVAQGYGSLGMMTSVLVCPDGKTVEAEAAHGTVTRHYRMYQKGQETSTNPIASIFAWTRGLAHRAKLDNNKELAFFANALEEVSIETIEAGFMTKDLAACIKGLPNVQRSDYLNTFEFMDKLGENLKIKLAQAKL
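IDH1-R132H (0.5 ug/mL) preincubated 30 min with compound, then NADPH (0.016 mM) and alpha-KG (2 mM) added; 80 min at RT, pH 7.5. Remaining NADPH coupled via diaphorase/resazurin to fluorescence (540/590 nm); concentration-response curves normalized to no-enzyme control.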
ATXN viability: Viability Counterscreen for Primary qHTS for Inhibitors of ATXN expression. Potency, µM (highest dose often 56.7 µM), actives largely listed as cytotoxic. 400,000 tested, 0.49% active. S2 cells (HEK-293 line with an ATXN2-luciferase reporter) viability, CellTiter-Fluor protease fluorescence, 24 h; note: potency is the fitted concentration of half-maximal effect; nearly all actives have a fitted effect of over 40% in size
ATXN2 expr inh: Primary qHTS for Inhibitors of ATXN expression; HEK-293 ATXN2-luciferase reporter, luminescence, 24 h; Potency, µM (titrated, usually from 57 µM), for inactives: at the top dose activity change, negative = inhibition, most hits filed as inhibitors; AID 1745845, 2022; 360,000 tested, 0.72% active; note: potency is the fitted concentration of half-maximal effect; % is set by controls: 0 for no effect and ±100 for the full control effect; nearly all actives have a fitted effect of over 55% in size
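qHTS (up to 57 uM final) was run with 24 h compound exposure of reporter cells at 37 °C. Each well was multiplexed: SteadyGlo luminescence measured ATXN2-luciferase expression after a fluorogenic Gly-Phe-AFC viability readout (25 uM final).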
HepG2 viability: qHTS for Inhibitors of TGF-b: Cytotox Counterscreen; Potency, µM (titrated, usually from 46.1 µM), for the others: top-dose activity change, negative = cytotoxicity, hits mostly cytotoxic; AID 588856, 2011; HepG2 CAGA-GFP viability, ATP luminescence, 18 h; 410,000 tested, 0.76% active; note: potency is the fitted concentration of half-maximal effect
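HepG2 CAGA-GFP cells (1000/well, DMEM with 1% FBS) received compound, then TGF-beta at 500 pg/mL final, and were incubated 18 hours at 37 degrees C. Viability was read by CellTiter-Glo luminescence. Media-only wells were set as complete cell-killing and DMSO as no toxicity.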
LDHA block: qHTS assay for inhibitors of human lactate dehydrogenase. L-lactate dehydrogenase A chain (Homo sapiens), P00338. purified LDHA, NADH/diaphorase-resazurin fluorescence; stronger effect = lower value. activity change, % (values are at about 110 or 230 µM). 480,000 tested, 0.15% active. AID 1347041, 2019; in the data active = activity change below about -30%; inconclusive = mostly about -25% to -30%;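 note: plate controls were DMSO wells for no effect and wells without enzyme for full effect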
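Human LDH5 at 2 nM final in Tris HCl pH 7.4 with 0.06 mM NADH and 0.2 mM pyruvate, reacted 5 minutes at room temperature. Remaining NADH coupled via diaphorase/resazurin; resorufin fluorescence read at 0 and 20 minutes, normalized to enzyme-free and DMSO wells.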
* hit, by the source's call; i = inactive; ? = inconclusive; . = no result given. Rows were chosen to be rich in hits. Some 2.2% of all compounds tested hit in one or more screens of this group. Unless noted, calls come from the whole dose curve; as a rule, active = well fitted curve in the direction sought with a large enough effect; inconclusive = small, poorly fitted or top-dose-only effect, or another doubt; inactive = no such curve, though single readings can be large; an effect the other way counts as inactive or inconclusive.

SMILES	TGFb SMAD3 inh	IDH1 R132H inh	ATXN viability	ATXN2 expr inh	HepG2 viability	LDHA block
CCOC(=O)C1(Cc2cccc(OC)c2)CCN(Cc2cccn2-c2ccccn2)CC1	3.16µM*	5.8%	i	-0.2%	2.0%	-3.5
Cc1ccc(Cl)cc1-n1ncc2c(NCCCc3ccccc3)ncnc21	?	16.0%	31.6µM*	?	-39.5%	-5.0
COc1cccc(/C=C/c2nc(=O)c3ccccc3o2)c1OC	.	.	.	.	.	6.9
CC1CN(CCCCOc2ccc(Cl)c3ccccc23)CC(C)O1 (centres undefined)	15.8µM*	11.5%	i	-33.1%	-58.6%	-2.2
CC(=O)N(CCC(Cc1ccccc1)c1ccc2c(c1)OCO2)Cc1ccc(Cl)cc1 (centres undefined)	?	7.36µM*	?	?	10µM*	-1.1
O=C(NCCCN1CCOCC1)c1ccc2c(c1)N(Cc1c(F)cccc1Cl)C(=O)c1ccccc1S2	?	0.4%	?	.	-34.2%	1.5
CC(C)C[C@H]1CN([C@@H](Cc2ccccc2)CN2CCC[C@@H]2CN2C(=O)C(=O)NC[C@@H]2Cc2ccccc2)C(=O)C(=O)N1CC1CCCCC1	8.91µM*	.	20µM*	?	20µM*	-3.3
O=C(CC(Nc1ccccc1)C(=O)O)c1ccccc1 (centres undefined)	-5.1%	3.4%	i	124.2%	-3.4%	0.6
Cc1ccc(S(=O)(=O)n2nc(-c3ccc(Cl)cc3)nc2NCc2ccc(F)cc2)cc1	3.1%	2.4%	i	1.4%	-1.8%	4.7
COc1ccc(-c2cc(C3CCN(Cc4cccc(C(F)(F)F)c4)CC3)[nH]n2)cc1	?	-5.2%	i	?	12.6µM*	8.3
Cc1ccccc1CN1C(=O)C(O)(CC(=O)c2ccccc2)c2cc(Cl)ccc21 (centres undefined)	?	-4.1%	.	.	20µM*	-10.7
CC(C)(C)OC(=O)N1CCC(c2c(C(=O)NCCCN3CCc4ccccc4C3)cnn2-c2ccccc2)CC1	?	-9.7%	.	.	-39.5%	-7.1
Fc1ccc(-c2csc(-c3nc(-c4ccc(Br)s4)cs3)n2)cc1	-3.2%	-9.2%	i	14.1%	4.2%	-17.0
COc1ccc(C(=O)N2CCN(c3nc4c(C)c(Cl)ccc4s3)CC2)c(OC)c1	?	2.9%	i	-10.4%	11.2µM*	-3.7
O=C(Nc1ccccc1)N1CCC(C(=O)N(Cc2ccco2)Cc2cccs2)CC1	-0.5%	8.0%	i	-2.3%	-2.9%	-3.0
Cc1ccccc1C(=O)Nc1sc(C)c(C)c1C(=O)c1ccccc1	?	4.6%	i	-3.2%	-21.2%	-5.4
CCN1CCN(Cc2ccc(NC(=O)c3ccc(C)c(NC(=O)c4cncc(-c5cccs5)c4)c3)cc2C(F)(F)F)CC1	?	3.4%	.	14.1µM*	10µM*	-2.7
O=C(N/N=C/c1c(O)ccc2ccccc12)c1ccc(Br)o1	0.0%	8.4%	.	2.82µM*	-57.6%	9.3
Cc1cc(C)n(-c2nc3ccccc3nc2N2CCN(S(=O)(=O)c3ccc(C)c(C)c3)CC2)n1	.	.	.	.	.	-30.2*
COc1cc(OC)cc(C(=O)NCC(=O)NC(C)c2ccccc2)c1 (centres undefined)	4.6%	-14.5%	i	-16.2%	-7.9%	-5.6
O=C(CSc1ncccn1)N1CCN(C(c2ccccc2)c2ccccc2)CC1	-1.5%	2.2%	i	2.5%	-11.3%	-55.5*
Cc1c(Cl)ccc2c1NC(=O)[C@]21N[C@@H](Cc2ccccc2)[C@H]2C(=O)N(c3ccc(F)cc3)C(=O)[C@H]21	10µM*	1.2%	?	-16.2%	-56.8%	-7.4
CCOc1ccc(-c2cccc(NS(=O)(=O)c3c(C)cc(C)cc3C)c2)nn1	20µM*	-7.3%	?	?	-36.7%	2.2
CSCc1ccc(C(=O)NCCSc2ccc(Br)cc2)cc1	9.6%	3.4%	i	64.3%	-27.1%	4.7
COc1ccccc1NC(=O)c1ccc(NC2=NC3CS(=O)(=O)CC3S2)cc1 (centres undefined)	7.7%	-5.9%	i	-20.8%	0.6%	-8.2
SMILES	TGFb SMAD3 inh	IDH1 R132H inh	ATXN viability	ATXN2 expr inh	HepG2 viability	LDHA block
COc1ccc(F)cc1-c1cc(C(=O)Nc2ccc(C)c(NS(C)(=O)=O)c2)[nH]n1	36.8%	.	3.55µM*	25.1µM*	-27.6%	-4.1
CCOc1ccc(NC(=O)c2ccc(CN3CCc4ccccc4C3)cc2)cc1	-6.6%	15.2%	?	-33.9%	-9.1%	-5.0
O=[N+]([O-])c1ccc(O)c2cccnc12	-1.7%	1.1%	?	-5.2%	-2.2%	-12.2
CCC(C)S(=O)(=O)c1oc(-c2cccs2)nc1S(=O)(=O)c1ccccc1 (centres undefined)	1.12µM*	7.7%	.	.	2µM*	-2.9
COc1ccc(OC)c2sc(N(CCN(C)C)C(=O)/C=C/c3cccs3)nc12	?	0.6%	.	?	15.8µM*	-4.8
Cc1ccccc1NC(=O)CSc1nc(-c2ccccc2C)nc2cc(=O)[nH]n12	3.55µM*	3.5%	?	?	-38.2%	0.3
COc1cc(C(c2sc3nc(C)nn3c2O)N2CCC3(CC2)OCCO3)cc(OC)c1OC (centres undefined)	-4.4%	3.7%	i	2.4%	-7.4%	-0.8
OC(COc1ccc(Br)cc1)CN1CCOCC1 (centres undefined)	2.1%	2.1%	i	5.6%	2.82µM*	-11.3
CN=c1nc(-c2ccccc2)n(-c2ccccc2)s1	-17.4%	-7.8%	i	49.6%	-7.1%	-7.6
COc1cccc(-c2sc3ccccc3c2-c2ccc(OCCN(C)C)cc2)c1	?	-7.2%	.	22.4µM*	11.2µM*	1.2
COc1ccc(CCNC(=O)CSc2nnc3ccccn23)cc1	0.447µM*	6.4%	i	6.7%	3.0%	-4.9
Cc1c(Cl)c([N+](=O)[O-])nn1Cc1ccc(C(=O)Nc2ccc(Cl)cn2)o1	-3.4%	8.1%	i	-1.1%	0.2%	0.8
CCOC(=O)c1cc(S(=O)(=O)NCc2ccc(Cl)cc2)[nH]n1	3.2%	6.7%	i	-3.3%	-5.5%	-4.7
CCCCC1(C)NC(=O)N(CC(=O)Nc2cc(S(=O)(=O)N3CCOCC3)ccc2Cl)C1=O (centres undefined)	4.9%	0.8%	i	6.3%	1.0%	-2.2
CC(=NNC(=O)c1ccncc1)c1ccc(O)cc1O	-1.1%	2.4%	i	14.1µM*	9.7%	5.2
COc1c(C)cc(Br)cc1C(=O)Nc1ccc(-c2nc3ncccc3o2)cc1	5.9%	7.3%	i	-10.1%	-21.8%	-2.1
CCOc1ccc(NCc2cccn2-c2nnc(N3CCC(C(=O)NCCCN4CC(C)CC(C)C4)CC3)s2)cc1 (centres undefined)	?	0.0%	?	31.6µM*	-87.2%	8.7
